Source: PubChem BioAssay AID463195 (Sanford-Burnham Center for Chemical Genomics, 2010)
The whole screen tested about 330,000 compounds, of which about 4,600 (1.4%) were called active.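 How the source made its calls: active means inhibition of 40% or more at the single tested concentration; inactive means the rest.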 This excerpt belongs to a sample that is enriched for actives.

experiment: growth inhibitors of isogenic TIM10 control yeast, primary screen, counter-screen for tim10-1 yeast inhibitor project, luminescence, uHTS (AID 463195);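 further: wild-type TIM10 isogenic control strain grown at permissive 25 °C; 0% = DMSO yeast wells and 100% = minimal medium wells without yeast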; settings: S. cerevisiae TIM10 strain growth, BacTiter-Glo luminescence, 24 h; at 10 µM; active compounds read high

| Structure (SMILES) | inhibition |
| --- | --- |
| Nc1cccc(S(=O)(=O)Nc2ccc(SC(F)F)cc2)c1 | 15.6% (inactive) |
| Cc1[nH]c2ccccc2c1/C=C(/C#N)C(=O)NC(C)C | 17.7% (inactive) |
| O=C(COC(=O)c1ccccc1)c1ccc2c(c1)OCCO2 | 3.76% (inactive) |
| CCc1ccc(C(=O)NN=C2CCCCCC2)s1 | -0.295% (inactive) |
| Fc1ccc(Cn2nnnc2C(c2cccs2)N2CCCCCC2)cc1 (stereo unspecified) | 23.6% (inactive) |
| O=C(CNC(=O)c1ccccc1Br)NNC(=O)c1cccs1 | 3.43% (inactive) |
| CC1(c2ccccc2)NC(=O)N(CC(=O)N2CC(=O)Nc3ccccc32)C1=O (stereo unspecified) | -7.18% (inactive) |
| Cc1ccc(NC(=O)CSc2sc3c(O)cc(=O)[nH]c3c2C#N)cc1C | -6.33% (inactive) |
| CN(C)CCCN(C(=O)c1ccc(S(=O)(=O)N2CCCc3ccccc32)cc1)c1nc2ccc(F)cc2s1 | 40.9% (active) |
| S=C(Nc1cccc(Cl)c1)Nc1ccc2c(c1)OCCO2 | 20.4% (inactive) |
| O=C(Oc1ccc(F)cc1)N1CCOCC1 | 97.5% (active) |
| CCN(CC)S(=O)(=O)N1CCC(C(=O)NC(C)CCc2ccccc2)CC1 (stereo unspecified) | -3.42% (inactive) |
| CC1(C)NC(=O)N(CCCCSc2ccc(Cl)cc2)C1=O | -13.6% (inactive) |
| COc1ccc(CNC(=O)C2CCN(C(=O)c3ccco3)CC2)cc1 | 6.55% (inactive) |
| COc1ccc(OCC(=O)Nc2ccc(NC(=O)c3ccco3)c(C)c2)cc1 | -13.8% (inactive) |
| Cc1[nH]c(=O)c(C(=O)/C=C/c2ccccc2)c2c1CCCC2 | 45% (active) |
| Cc1ccc2nc(Nc3ncc4c(n3)CC(C)(C)CC4=O)nc(C)c2c1 | 5.07% (inactive) |
| O=C1NC(=O)C2C1C(c1ccc([N+](=O)[O-])cc1)=NN2Cc1ccccc1 (stereo unspecified) | 46.2% (active) |
| COc1cc(Br)cc(/C=N/c2ncn[nH]2)c1O | 48.7% (active) |
| N#C/C(=C\c1ccc(O)c(O)c1)C(=O)NCc1ccccc1 | -1.33% (inactive) |
| CCSC1=C(C#N)C(=O)n2c1cc1c2CCCC1 | 63% (active) |
| C=CC[C@H](CC(=O)OC(C)(C)C)C(=O)OC[C@H]1CCCN1C(=O)[C@H](CC=C)CC(=O)N(CCO)Cc1ccccc1 | 4.94% (inactive) |
| O=c1c2c(-c3ccccc3)ccnc2[nH]n1-c1ccccc1 | -17.3% (inactive) |

| Structure (SMILES) | inhibition |
| --- | --- |
| Nc1cc(OC(=O)c2ccccc2Br)nn1S(=O)(=O)c1ccccc1 | 46.5% (active) |
| COc1ccc(/C(N)=N/OC(=O)Oc2ccccc2)cc1 | 2.38% (inactive) |
| COc1ccc(N2CCC(CNC(=S)Nc3c(C)cccc3C)C2)cc1 (stereo unspecified) | 16.7% (inactive) |
| COC(=O)c1cccc(N2C(=O)C3C4C=CC(CC4)C3C2=O)c1 (stereo unspecified) | -2.62% (inactive) |
| CCOC(=O)c1cc2c(=O)[nH]c(C(Cl)(Cl)Cl)nc2o1 | 1.82% (inactive) |
| CCN1C(=NCC(C)C)N[C@@H](CCc2ccccc2)[C@H](C(=O)NCC(C)C)[C@H]1C | -3.76% (inactive) |
| O/N=C(\c1ccc2c(c1)OCCO2)C1CCCCC1 | 3.12% (inactive) |
| Cc1ccc(S(=O)(=O)N(C)CC(=O)NCCc2c[nH]c3ccccc23)cc1 | -8.68% (inactive) |
| CCN(C(=O)COC(=O)CCOc1cccc(C)c1)c1c(N)n(Cc2ccccc2)c(=O)[nH]c1=O | -2.83% (inactive) |
| CN(c1cccc(NC(=O)c2ccc(CN3CCc4ccccc4C3)cc2)c1)S(C)(=O)=O | -4.01% (inactive) |
| CCOc1ccc2nc(N(CCCN(C)C)C(=O)c3ccc(C(=O)c4ccccc4)cc3)sc2c1 | 11.2% (inactive) |
| Cc1cc(C)c(S(=O)(=O)N2CCC(C(=O)OCc3c(C)noc3C)CC2)c(C)c1 | 8.76% (inactive) |
| COC(=O)c1c(NC(=O)CN2CCN(S(=O)(=O)c3ccccc3[N+](=O)[O-])CC2)sc2c1CCC(C)C2 (stereo unspecified) | 14.5% (inactive) |
| O=C(NCc1cccnc1)c1cnc2ccccc2n1 | 3.89% (inactive) |
| O=C(CCN1C(=O)[C@@H]2Cc3ccccc3CN2C1=O)NCc1ccccc1 | 4.78% (inactive) |
| COc1ccc(NC(=O)COc2ccc(C(=O)c3ccc(F)cc3)cc2)cc1S(N)(=O)=O | 7.33% (inactive) |
| COc1ccc(Nc2nc(N)nc(CSC(=S)N3CCC(C)CC3)n2)cc1 | 44.5% (active) |
| Cc1ccc(N2C(=O)c3ccccc3C2(O)c2ncc[nH]2)cc1 (stereo unspecified) | 1.61% (inactive) |
| CN(CC(=O)NCCc1ccccc1)S(=O)(=O)c1cnc[nH]1 | -7.58% (inactive) |
| O=C(CSCc1ccccc1)Nc1ccccc1 | -3.8% (inactive) |
| C#CCOCCOCCOCCNc1nc(N2CCN(C(=O)[C@H](CCC(=O)O)n3cc(C(N)CO)nn3)CC2)nc(N2CCN(C(=O)[C@H](CCCCN)n3cc(C(N)CC(C)C)nn3)CC2)n1 (stereo partly specified) | -1.57% (inactive) |
| CCc1cccc(CC)c1NC(=S)NCc1ccc2[nH]c(C)cc2c1 | 54% (active) |
| C=CCn1c2ccccc2c2nnc(SCc3[nH]c(=O)[nH]c3C(=O)CCCCC(=O)OCC)nc21 | 2.76% (inactive) |

| Structure (SMILES) | inhibition |
| --- | --- |
| COC(=O)Cc1ccc(NC(=S)NCc2ccc(Cl)cc2)cc1 | 28% (inactive) |
| NS(=O)(=O)c1ccc(NC(=S)Nc2ccc(Br)c(Cl)c2)cc1 | 42.9% (active) |
| COc1ccc(C(=O)NC(C)c2nccs2)cc1OC1CCN(C(C)C)CC1 (stereo unspecified) | -15% (inactive) |
| COc1ccc(NC(=O)CC2C(=O)NC3CCCCC3N2C(=O)c2ccc(F)cc2)cc1 (stereo unspecified) | -3.23% (inactive) |
| CCN(CC)S(=O)(=O)c1ccc(N2CCCC2)c(NC(=O)c2ccc([N+](=O)[O-])o2)c1 | 28.1% (inactive) |
| CN(Cc1nc(-c2cnccn2)no1)Cc1n[nH]c2c1CCCCC2 | 4.12% (inactive) |
| O=C1CC(N2CCN(c3ccc(F)cc3)CC2)C(=O)N1c1ccccc1 (stereo unspecified) | -7.52% (inactive) |
| Cc1ccc(C(=O)COc2cccc(NC(=O)c3ccco3)c2)cc1 | 54% (active) |
| COc1ccc(/C(N)=N/OC(=O)CCCc2ccccc2)cc1 | 48.1% (active) |
| Cc1nc(-c2ccc(NC(=O)c3cccs3)cc2)cs1 | 49.5% (active) |
| COc1ccc(Nc2cc(=O)oc3ccccc23)cc1 | -15.1% (inactive) |
| CC(C)NC(=O)NC(=O)CSc1nnc(-c2ccccc2F)n1N | 5.49% (inactive) |
| CN(CC(=O)Nc1ccccc1C(F)(F)F)C(=O)Cc1ccccc1F | 12.1% (inactive) |
| CCC(C)Cn1c(O)cc2nn(-c3nc4ccccc4s3)c(=O)c-2c1C (stereo unspecified) | -6.61% (inactive) |
| O=C(CSc1cccc[n+]1[O-])c1ccc(-c2ccccc2)cc1 | 42% (active) |
| O=C(COC(=O)Cc1ccc([N+](=O)[O-])cc1)NC1CCCCCC1 | 11.9% (inactive) |
| COc1ccc(-c2n[nH]c(C)c2-c2ccccc2OC)c(O)c1 | 25.2% (inactive) |
| C=C(C)COc1ccc(-c2n[nH]c(C)c2-c2ccccc2)c(O)c1 | 45.6% (active) |
| O=C(COC(=O)c1ccc([N+](=O)[O-])cc1Cl)NC(=O)c1ccccc1 | -3.01% (inactive) |
| Cc1ccccc1N(C(=O)Cc1cccs1)C(C(=O)NC1CCCCC1)c1cn(C)nc1C (stereo unspecified) | 18.5% (inactive) |
| O=C(NCc1ccccc1)C1CCCN(c2nc3ccsc3c(=O)s2)C1 (stereo unspecified) | -2.48% (inactive) |
| CCCN(CC1COc2ccccc2O1)C(=S)Nc1ccc(C)cc1 (stereo unspecified) | 30.5% (inactive) |
| Cc1ccc(C(=O)Nc2ccc(NC(=O)c3cccs3)cc2)c(C)c1 | -11.8% (inactive) |

| Structure (SMILES) | inhibition |
| --- | --- |
| COc1ccc(CNc2ncnc3ccccc23)cc1 | 2.62% (inactive) |
| Cc1cc(C)c2nc(-c3cccnc3)cc(C(=O)Nc3ccc(S(=O)(=O)Nc4onc(C)c4C)cc3)c2c1 | -10% (inactive) |
| Cc1nn2c(c1-c1ccccc1)N=C(c1ccco1)CC2c1ccccc1 (stereo unspecified) | 48.1% (active) |
| COc1ccc(CCNC(=O)CSc2nnc(-c3cccc(F)c3)o2)cc1OC | 1.74% (inactive) |
| C=CCC(CC=C)(C(N)=O)c1ccccc1 | 1.01% (inactive) |
| Cc1ccc(Cl)cc1NC(=O)C1CCCN(c2cnccn2)C1 (stereo unspecified) | 5.02% (inactive) |
| Cc1cccc(/C=N/NC(=O)CNc2cccc3ccccc23)n1 | 8.82% (inactive) |
| CCCC(C(=O)N1CCOCC1)N1C(=O)C2C3C=CC(C3)C2C1=O (stereo unspecified) | -10.3% (inactive) |
| O=C(Nc1ccncc1)c1ccc(Cl)c([N+](=O)[O-])c1 | -47.9% (inactive) |
| CC(=NCc1ccco1)c1c(C(F)(F)F)[nH]n(-c2nc3ccccc3s2)c1=O | 50.6% (active) |
| Clc1ccc(C2=CSC3=Nc4cccc5cccc(c45)N23)cc1 | 21.2% (inactive) |
| O=C(/C=C/c1ccc(N2CCOCC2)cc1)c1ccccc1 | 39.5% (inactive) |
| O=S(=O)(NC(=S)Nc1ccccc1)c1ccc(F)cc1 | -5.64% (inactive) |
| CCSc1ccccc1C(=O)NCc1ccc(OC)cc1 | -1.39% (inactive) |
| C=CC[C@H](CC(=O)N(CCO)Cc1ccccc1)C(=O)N[C@@H](COC(=O)[C@@H](CC=C)Cc1ccc(F)cc1)Cc1ccccc1 | 5.57% (inactive) |
| COc1ccc(C(=O)Nc2ccccc2C(=O)N/N=C/c2ccc(O)c(OC)c2)cc1 | 93.2% (active) |
| COc1ccc(S(=O)(=O)NCCc2cc3ccc(C)c(C)c3[nH]c2=O)cc1 | 5.58% (inactive) |
| COc1ccc(-c2cn[nH]c2-c2ccc(OC)cc2)cc1 | 35% (inactive) |
| CC(C)CNC(=S)Nc1ccc(F)cc1 | 8.49% (inactive) |
| CCC12CN3CC(CC)(CN(C1)C31C(=O)N(C)c3ccc(C)cc31)C2=O (stereo unspecified) | -4.81% (inactive) |
| O=C(Nc1ccc(NC(=O)c2cccs2)cn1)c1ccco1 | 49.1% (active) |
| CN(CC(=O)NC(=O)Nc1ccccc1F)Cc1ccccc1 | 2.75% (inactive) |
